Laboratory results published in PubChem BioAssay AID504375 (National Center for Advancing Translational Sciences (NCATS), 2011).
Among all 1,600 compounds or so, about 25 (2%) were called active. Roughly 7% stayed inconclusive and do not appear here. Only a selection was taken, and actives are over-represented in it overall. Unmarked numbers belong to inactive results. Calls follow the shape of the dose curve; as a rule, active = well fitted inhibition curve with a large enough effect; inconclusive = small, poorly fitted or top-dose-only effect, or effect the other way; inactive = no such curve, though single readings can be large or run the other way.

Biological target: Runt-related transcription factor 1 (Homo sapiens) + Core-binding factor subunit beta (Homo sapiens) (UniProt Q01196+Q13951)
Sequence (Q01196 whole entry, looked up): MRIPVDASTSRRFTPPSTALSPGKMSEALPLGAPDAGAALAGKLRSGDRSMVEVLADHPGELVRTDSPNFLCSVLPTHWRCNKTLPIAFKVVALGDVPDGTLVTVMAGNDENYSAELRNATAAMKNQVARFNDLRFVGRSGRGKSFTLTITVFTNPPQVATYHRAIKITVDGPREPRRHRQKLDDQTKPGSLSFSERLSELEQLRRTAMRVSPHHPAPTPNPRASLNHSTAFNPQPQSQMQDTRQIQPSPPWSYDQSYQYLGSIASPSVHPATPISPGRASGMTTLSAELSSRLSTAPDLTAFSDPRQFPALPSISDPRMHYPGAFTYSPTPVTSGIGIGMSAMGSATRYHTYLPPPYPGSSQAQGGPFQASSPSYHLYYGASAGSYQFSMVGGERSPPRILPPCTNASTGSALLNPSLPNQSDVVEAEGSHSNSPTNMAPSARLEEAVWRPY
Sequence (Q13951 whole entry, looked up): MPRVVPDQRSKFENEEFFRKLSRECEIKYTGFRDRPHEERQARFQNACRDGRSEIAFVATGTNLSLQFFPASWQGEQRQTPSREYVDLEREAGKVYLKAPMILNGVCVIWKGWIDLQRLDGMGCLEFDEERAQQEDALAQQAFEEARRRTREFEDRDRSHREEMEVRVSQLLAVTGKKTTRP
Experiment: qHTS Assay for Compounds Blocking the Interaction Between CBF-beta and RUNX1 for the Treatment of Acute Myeloid Leukemia: Hit Validation with Orthogonal Assay
Details: CBFbeta-RUNX1 binding orthogonal assay, biochemical; series mostly up to 41 µM; activity change, negative = inhibition: at the top concentration
Source text: NIH Chemical Genomics Center [NCGC]
NIH Molecular Libraries Probe Production centers Network [MLPCN]
Assay Submitter (PI): Paul Liu
Core Binding Factor (CBF) abnormalities are associated with 20-25% of all acute myeloid leukemias (AML), of which 5-10% are further sub classified as acute myelomonocytic leukemia with eosinophilia, also known as M4Eo in the FAB classification scheme. This subtype of leukemia is usually associated with chromosome 16 inversion (p13:q22). Chromosome 16 inversion results in formation of the fusion oncogene CBFB-MYH11, which encodes the fusion protein CBF-beta-SMMHC.
It has been hypothesized that the interference of CBF-beta and RUNX1 binding could have therapeutic implications for patients with CBF mediated leukemias. We developed a CBF-beta and RUNX1 binding assay in AlphaScreenTM format and optimized it for high throughput screening to search for inhibitors. The goal of this project is to screen MLPCN's compound collection (MLSMR) for identifying the inhibitors of the interaction between CBF-beta and RUNX1 proteins as research probes. If these probes work well in the animal models, the ultimate goal of this project is to development a new drug treatment for this disease.
This assay can not be used to assess how apparent inhibitors interfere with protein binding, and whether inhibitors specifically bind to either protein. Disruption of this protein-protein interaction, through any mechanism, is the intended target activity.
The present data set was run to confirm the activity of hits from the primary screen using an orthogonal assay technology for measuring protein-protein interaction disruption.
A TR-FRET (time resolved fluorescence resonance energy transfer) assay was performed using the same assay buffer, protein concentrations and incubation times as described previously in the AlphaScreen assay, except that terbium (Tb+) labeled anti-his-antibody and XL665 linked streptavidin were used to capture the binding signal. The Tb+ labeled anti-his-antibody captures His(6)-CBF and XL665 linked streptavidin binds to biotin-RUNX1. The binding of RUNX1 to CBFbrings Tb+ and XL665 to proximity resulting in a TR-FRET signal. Briefly, in a white 384-well plate, 10 µl/well of mixture of biotin-RUNX1 and His(6)-CBFwere incubated with 10 µl/well buffer (positive control) or 10 µl/well compounds (negative control) for 20 min followed by an addition of 10 µl/well of Tb+ labeled anti-his(6)-antibody and XL665 linked streptavidin. After 90 min of incubation in the dark, the assay plate was measured in the Envision plate reader using TR-FRET detection mode. For the 1536-well plate format, 3 µl/well mixture of biotin-RUNX1 and His(6)-CBF (30 nM per protein) was incubated with 23 nl/well compound (dissolved in 100% DMSO) or the equivalent DMSO concentration (positive control) for 30 min followed by the addition of 1 µl/well of 0.44 ng Tb+ labeled anti-his(6)-antibody and 5 nM streptavodin-XL665. After 90 min of incubation, the assay plate was measured in the Envision plate reader.
The TR-FRET assay for detecting interaction between HIV-I Tat and […] was similarly performed with the recombinant full-length HIV-I Tat CLADE B and HIV-I Tat Biotin conjugated proteins supplied by Diatheva (Fano, Italy). Briefly, the His-CBF and Biotin-RUNX1 complex at a working concentration of 83.3 nM per protein were pre-incubated in assay buffer for 10 minutes on ice. Then HIV-I Tat or unlabeled CBF were added to reach final concentrations (Supplementary Figure 4b) and incubated for 5 minutes. Finally anti-His antibody and streptavidin-XL665 at a final concentration of 2.2 ng and 5 nM, respectively, were added to the plate, which was incubated for 1 hr prior to reading on the PerkinElmer Envision plate reader.
Keywords: MLSMR, MLPCN, NIH Roadmap, qHTS, NCGC, Core binding factor, CBF, CBF-beta, Acute myeloid leukemia
% is scaled to controls: 0 for no effect and ±100 for the full control effect; potency is read from the fitted curve at half-maximal effect.

SMILES	activity change, negative = inhibition [%]	Potency
NC(Cc1ccc(O)c(O)c1)C(=O)O (stereo not drawn)	–	0.891 µM (active)
Cn1nc2c3ccccc3n(Cc3ccc(F)cc3)c2nc1=S	12	–
CCOC(=O)c1cn2nc(Oc3ccc(C(=O)OC)cc3)ccc2n1	-15.3	–
COc1cc(C(=O)NC(=S)Nc2ccc3c(c2)OCO3)cc(OC)c1OC	2.92	–
Oc1ccccc1/C=N/Nc1nn[nH]n1	6.96	–
Cc1cccc(C)c1NC(=S)N1CCOCC1	3.77	–
O=S(=O)(c1ccc(F)cc1F)N1CCCN(c2ccc(C(F)(F)F)cn2)CC1	5.71	–
C/C(=N\Nc1cccc(Cl)c1)C1(C)N(O)C(C)(C)C(c2ccco2)=[N+]1[O-] (stereo not drawn)	18.1	–
O=C(O)/C=C/c1cn(-c2ccccc2)nc1-c1ccc(-c2ccc([N+](=O)[O-])cc2)o1	17.8	–
CC(C)N(Cc1ccccc1)C(=O)c1ccc2nsnc2c1	18	–
O=C1COc2cccnc2N1	-2.97	–
CCCSc1cc(Cl)nc(N)n1	-0.0734	–
CCn1cc(C(c2ccccc2)C(C(C)=O)[N+](=O)[O-])c2ccccc21 (stereo not drawn)	13.1	–
O=[N+]([O-])c1ccc(-c2cn3c(n2)CCC3)cc1	27.4	–
COc1ccc(C(=O)NC(=S)Nc2ccc(CN3CCOCC3)cc2)cc1	-9.35	–
CCOc1nsc(OCC)n1	8.39	–
O=C(Oc1c(-c2ccccc2)c(=O)n2c3c(cccc13)CC2)c1ccccc1	-10	–
COc1c(/C=N/NC(=O)c2ccncc2)c(CCN(C)C(C)=O)cc2c1OCO2	-7.29	–
CCOC(=O)C1=C(C)N(CC(C)C)C(=O)/C1=C\c1cccs1	14.3	–
Cc1nc2ccccc2nc1N1CCCC1	17.1	–

SMILES	activity change, negative = inhibition [%]	Potency
Cc1nc(SCc2cccc(F)c2)c2oc3ccccc3c2n1	-3.14	–
COc1ccccc1/C=C/C=NC1C(=O)N(c2ccccc2)[N+](C)=C1C (stereo not drawn)	-5.85	–
CC(C)(C)C(=O)Nc1ccccc1C(=O)NCc1cccnc1	7.35	–
COc1cscc1C(=O)O	0.991	–
O=C(CSc1nc2ccccc2n1Cc1ccccc1Cl)N/N=C/c1ccccc1C(=O)O	-14.6	–
CN(C)c1cc(-c2ccc(Cl)cc2Cl)oc(=O)c1Cl	32.5	–
CC(=O)c1ccc(S(=O)(=O)N2Cc3ccccc3CC2C(=O)O)cc1 (stereo not drawn)	-4.12	–
CC(=O)Oc1cc2c3c(c1)/C(=C1/SC(=S)NC1=O)C(=O)N3C(C)(C)C=C2C	14.8	–
CCc1nc2ccccc2nc1N1CCN(S(=O)(=O)c2ccc(Cl)cc2)CC1	0.844	–
CC(C)Cn1nc(NC(=O)c2cccs2)c2cc3ccccc3nc21	20.5	–
CCNC(=S)Nc1ccc(NC(=O)c2ccccc2O)cc1	16.3	–
Cn1ncc2c(c(SCc3ccc(Cl)cc3Cl)nn2C)c1=O	16.1	–
COc1cc(/C=N/n2nnnc2N)cc(OC)c1OC	6.57	–
COC(=O)c1scc(C)c1NC(=O)/C=C/C(=O)O	-12.4	–
O=C(O)C1CCc2sc3[nH]c(=S)n(-c4ccccc4)c(=O)c3c21 (stereo not drawn)	12.3	–
O=C(O)c1cc(O)c2c(c1)[C@H]([C@H]1c3cc(C(=O)O)cc(O)c3C(=O)c3c(O[C@@H]4OC(CO)C(O)C(O)C4O)cccc31)c1cccc(O[C@@H]3OC(CO)C(O)C(O)C3O)c1C2=O (stereo partly drawn)	–	2.51 µM (active)
Brc1ccc(C2=Nn3c(Cn4nnc5ccccc54)nnc3SC2)cc1	-8.99	–
Cc1ccc(N/N=C(\C#N)C(=N)N2CCCCC2)cc1	59.2	–
Cn1cccc1/C=C1\SC(=S)N(NC(=O)c2ccc(F)cc2)C1=O	33.1	–
CCN(CC)c1ncc(C#N)c(N)n1	-7.89	–

SMILES	activity change, negative = inhibition [%]	Potency
c1ccc(C2=Nn3c(Cn4nnc5ccccc54)nnc3SC2)cc1	-10.8	–
O=C1NCCc2c1[nH]c1ccccc21	-12	–
CCC(C)c1ccc(OCc2ccc(C(=O)OC)o2)cc1 (stereo not drawn)	5.36	–
COc1ccc(C2=NOC(CNC(=S)N3CCOCC3)C2)cc1 (stereo not drawn)	8.59	–
O=C(CCl)NC1(C(F)(F)F)C(=O)Nc2c1c(=O)[nH]c(=O)n2-c1ccccc1 (stereo not drawn)	-7.72	–
O=C(O)CC(CCc1ccccc1)OC1OC(CO)C(O)C(O)C1O (stereo not drawn)	-29.1	–
C(=C\c1nccc2c1[nH]c1ccccc12)/c1ccccc1	10.1	–
COc1cc(/C=C/c2nc3ccc([N+](=O)[O-])cc3s2)ccc1OCC(=O)O	18.5	–
N[C@H](Cc1ccc(O)c(O)c1)C(=O)O	–	7.08 µM (active)
COc1ccc(C(=O)CN2CCN(c3cc(C)nc4ccccc34)CC2)cc1	-6.56	–
COc1cccc(/C=N/NC(=O)c2cnccn2)c1OC	12.2	–
COC(=O)/C(=C\Nc1ccc(Oc2ccc(F)cc2F)nc1)NC(=O)c1ccccc1	8.42	–
Clc1ccc(C2=Nn3c(Cn4nnc5ccccc54)nnc3SC2)cc1	2.69	–
CC(=O)c1sccc1NC(=O)c1ccccc1C(=O)O	3.8	–
O=[N+]([O-])c1cccnc1Oc1ccc(F)cc1	22.6	–
Cn1c(SCC(=O)NC(=O)Nc2ccccc2)nnc1-c1ccncc1	-1.38	–
Cc1c(-c2ccccc2)[n+](=O)c(-c2ccc(Br)cc2)c(C)n1[O-]	26.5	–
OCCNc1nc2ccccc2nc1NCCO	0.991	–
